Screening data deposited in PubChem BioAssay by National Center for Advancing Translational Sciences (NCATS).
G9a block – G9a (human) methyltransferase inhibition | Q96KQ7 | G9a H3K9 monomethylation, AlphaScreen, 2 h | Potency, µM (series often up to 102 µM), for the others: top-dose activity, negative = inhibition, usual class: inhibitors | hit rate 8.8% among 350,000 | AID 504332; also: % is scaled to controls: 0 for no effect and ±100 for the full control effect; nearly all actives have a fitted effect of over 75% in size
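Enzyme 20 nM + cpd, 15 min RT; add b-H3K9 pep 500 nM / SAM 20 uM; 2 h RT; anti-H3K9me1 Ab 0.5 ug/mL + SA donor / anti-rabbit acceptor beads 20 ug/mL each, 10 min; AlphaScreen read.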
Sfp inh – inhibitors of Bacillus subtilis Sfp phosphopantetheinyl transferase. Q9F4F7. hit rate 3.5% among 310,000. Biochemical Sfp PPTase activity, qHTS. Potency, µM, for the others: largest response in the series, negative = inhibition, most hits filed as inhibitors;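 also: the enzyme is Sfp with the accession as filed and its product quenches rhodamine fluorescence; 0% = enzyme reaction without inhibitor and -100% = no enzyme wells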
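Compounds were incubated with enzyme (final 15 nM) for 15 min at room temperature before substrate addition started the reaction. Fluorescence at 525 nm excitation, 598 nm emission was recorded immediately and after 30 minutes.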
HP1b binding inh – blocks HP1-beta chromodomain binding to methylated histone tails. AlphaScreen HP1-beta / biotin-H3K9me3 peptide binding. Potency, µM (series often up to 114 µM), for the others: at the top dose activity change, negative = inhibition, usual class: inhibitors. hit rate 0.56% among 390,000; also: nearly all actives have a fitted effect of over 70% in size
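Compound inhibition of the preformed complex between 50 nM HP1-beta and 50 nM biotinylated H3K9me3 peptide was read by AlphaScreen. Buffer was PBS pH 7.4 with 0.01% Tween-20. Incubations ran 30 min at room temperature, with 10 ug/mL donor/acceptor beads.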
JMJD2A Tudor – inhibitors of human JMJD2A Tudor domain; AlphaScreen JMJD2A-Tudor / H3K4me3 peptide binding; AID 504339; O75164; hit rate 4.4% among 390,000; Potency, µM (titrated, usually from 114 µM), without a hit: at the highest dose activity change, negative = inhibition, hits mostly inhibitors; also: % is scaled to controls: 0 for no effect and ±100 for the full control effect; nearly all actives have a fitted effect of over 50% in size
BAZ2B inh – BAZ2B (human) inhibition; hit rate 4.4% among 360,000; AlphaScreen BAZ2B-H3K14Ac peptide displacement; Q9UIF8; Potency, µM (series often up to 114 µM), inactives show at the top dose activity change, negative = inhibition, hits mostly inhibitors; AID 504333; also: % is scaled to controls: 0 for no effect and ±100 for the full control effect; nearly all actives have a fitted effect of over 60% in size
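Inhibition is scored as reduced AlphaScreen emission. The BAZ2B/b-H3(5-23)K14Ac complex (50 nM each) in PBS pH 7.4, 0.01% Tween-20 meets compound (up to 110 uM) for 30 min at RT before bead addition.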
ALOX12 inh – blocks human arachidonate 12S-lipoxygenase; purified 12hLO, xylenol orange hydroperoxide absorbance; Potency, µM (top dose mostly 108 µM), inactives show at the highest dose activity change, negative = inhibition, actives largely listed as inhibitors; hit rate 1.1% among 580,000; AID 1671190; also: % is scaled to controls: 0 for no effect and ±100 for the full control effect
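Purified human 12hLO at 150 nM in 25 mM Hepes, 0.01% Triton X-100, pH 7.0, preincubated 15 min at room temperature with compound. Reaction started with 40 uM arachidonic acid, 30 min at room temperature. Hydroperoxide measured by Fe-xylenol orange, 573/405 nm absorbance ratio.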
Numbers without * were called inactive; i = inactive; ? = inconclusive; . = no result given; ! = a repeat was not active; [ ] = remark or other dose. Sampled rows, rich in hits. Any-hit rate of the full collection: about 8.7%. Calls follow the shape of the dose curve; as a rule, active = well fitted curve in the direction sought with a large enough effect; inconclusive = small, poorly fitted or top-dose-only effect, or another doubt; inactive = no such curve, though single readings can be large; an effect the other way counts as inactive or inconclusive. Potency is read from the fitted curve at half-maximal effect.

SMILES	G9a block	Sfp inh	HP1b binding inh	JMJD2A Tudor	BAZ2B inh	ALOX12 inh
CCC(C)c1ccc(NC(=O)COc2ncnc3ccccc23)cc1 (centres undefined)	.	.	.	.	.	-17%
O=C1CC2(CCN(CC3CCCC3)C2)Nc2ccccc2N1 (centres undefined)	.	.	.	.	.	0%[6.33 µM]
COc1cccc(NC2=C(NCCO)C(=O)c3ccccc3C2=O)c1	-2%[0.501 µM]	-7%	?	50µM*	35µM*	0%
O=C(CSc1nc2[nH]ncc2c(=O)[nH]1)Nc1ccc(Cl)c(Cl)c1	9%[59 µM]	.	31%	-6%	-3%	-11%
COc1cc2c(cc1OC)CN(C(=O)c1ccc([N+](=O)[O-])o1)CC2	56µM*	3%	-4%	-27%	-31%	0%
Cc1ccccc1NC(=S)Nc1ccc2[nH]c(=O)[nH]c2c1	50µM*	-28%	-4%	-16%	-10%	?
COc1ccc(C(=O)NCc2nnc(SCC(=O)N3CCCCC3)o2)cc1OC	79µM*	-13%	32%	3%	-17%	-26%
O=C(NC1CCCCC1)Sc1ccc(Cl)cc1	?	28µM*	69%	110%	57%	0%
O=C(CC1N=C2c3ccccc3N=C(SCC(=O)Nc3ccccc3F)N2C1=O)NCc1ccc2c(c1)OCO2 (centres undefined)	13µM*	.	14%	-25%	?	?
COc1ccc(C2/C(=C(/O)c3ccc4c(c3)CC(C)O4)C(=O)C(=O)N2CCCN2CCOCC2)cc1OC (centres undefined)	?	2%	36%	-5%	-14%	-10%
C(=C\c1ccccc1)/CSc1nnc(-c2ccncc2)n1Cc1ccco1	?	50µM*	-1%	-29%	-7%	42%
CCN(c1ccccc1)S(=O)(=O)c1ccc(OC)c(NC(=O)C2CC(=O)N(Cc3ccccc3)C2)c1 (centres undefined)	56µM*	12%	21%	-33%	-27%	-17%
S=c1[nH]nc(COc2ccc3c(c2)OCO3)n1-c1ccccc1	0.71µM*	40µM*	3%	40µM*	-34%	14%
CC(=O)Nc1ccc(NC(=O)CN2C(=O)NC(c3ccc(C)cc3)C3=C2COC3=O)cc1 (centres undefined)	.	.	.	.	.	20%
COC1CN(c2cccc(F)c2)C12CCN(C(=O)c1sc(C)nc1C)CC2 (centres undefined)	.	.	.	.	.	16%
CC(C)c1nnc(NC(=O)c2cnccn2)s1	?	-72%	9%	1.1µM*	40µM*	-10%
CC(COc1cccc([N+](=O)[O-])c1)CN1CCC(C(O)(c2ccccc2)c2ccccc2)CC1 (centres undefined)	.	.	.	.	.	-4%
CS(=O)(=O)Nc1ccccc1C(=O)NCc1ccco1	13µM*	2%	48%	-2%	-2%	-10%
C=CCOc1cccc(C2C(C(=O)c3ccco3)=C(O)C(=O)N2Cc2ccco2)c1 (centres undefined)	45µM*	?	5%	-36%	-37%	45µM*
Fc1ccc(OCc2nc(C3CCCN3)no2)cc1 (centres undefined)	.	.	.	.	.	60%
CCN(c1ccccc1)S(=O)(=O)c1cc2c(cc1C)N(C)CCO2	79µM*	10%	2%	?	?	394%
CC(C)CC(COCc1ccc([N+](=O)[O-])cc1)N1CCN(C(=O)c2ccc(C(F)(F)F)cc2)CCC1=O (centres undefined)	50µM*	5%	25%	-20%	?	0%
Cc1ccc(NC(=S)NNC(=S)NCc2ccccc2)cc1	?	56µM*	-9%	?	-23%	-4%
CN(CC(=O)Nc1cccc(F)c1)C(=O)c1cccc(-n2cccc2)c1	?	.	?	28µM*	28µM*	?
CCOC(=O)c1[nH]c2ccc(OC)cc2c1NC(=O)c1ccc(OC)c(OC)c1	50µM*	-6%	27%	-5%	-8%	-21%
SMILES	G9a block	Sfp inh	HP1b binding inh	JMJD2A Tudor	BAZ2B inh	ALOX12 inh
COc1ccc(C(=O)Nc2ccc(S(=O)(=O)N3CCCCC3)cc2)cc1OC	-11%[59 µM]	4%	?	79µM*	-10%	0%[57.4 µM]
CN(CCN1CCOCC1)C(=O)CC1C(=O)NCCN1Cc1ccccc1C(F)(F)F (centres undefined)	45µM*	10%	46%	-10%	-27%	-23%
COc1ccc(N2CCN(C(=O)c3ccccc3)CC2)c([N+](=O)[O-])c1	?	9%	-14%	-27%	-33%	0%
CNC(=O)[C@@H](c1ccccc1F)N1CCC[C@H]1C(=O)NC1CC1	.	.	.	.	.	25µM*
CC(=O)NC1=NN(C(C)=O)C(C)(c2ccc3ccccc3c2)S1 (centres undefined)	1%[59 µM]	4%	27%	-3%	-39%	-7%
CCN(CC)CCNC(=O)c1nc2ccccc2c(=O)[nH]1	.	.	.	.	.	-6%
Cc1ccc(S(=O)(=O)N2CCCCC2)cc1C(=O)Nc1ccc(N2CCOCC2)cc1	38%[0.501 µM]	2%	13%	-9%	-8%	-10%
COc1ccccc1N1CCN(C(=O)/C=C/c2cccc([N+](=O)[O-])c2)CC1	.	-1%	-3%	?	?	0%
COc1ccc(-c2cc(N3CCC(NC(=O)c4cc(C)ccc4C)CC3)n[nH]2)cc1	.	.	.	.	.	23%
C/C(=N\NC(=S)Nc1c(C)cccc1C)c1ccc(OC(F)F)cc1	8.9µM*	-25%	10%	?	-6%	35µM*
COc1ccc(OCc2nc3ccc(S(=O)(=O)Nc4ccccc4Cl)cc3[nH]2)cc1	-11%[59 µM]	5%	0%	40µM*	-19%	4%
NS(=O)(=O)c1ccc(Nc2nc(-c3ccc4ccccc4c3)cs2)cc1	35µM*	4%	-7%	?	-5%	?
COc1cccc(CN2CCN(Cc3[nH]c4ccccc4c3C)CC2CCO)c1 (centres undefined)	?	7%	2%	?	35µM*	-28%
COc1cc(NC(=O)C(=O)NCCc2ccccc2)ccc1N1CCCCS1(=O)=O	.	.	.	.	.	12%
Cc1ccc([N+](=O)[O-])c(C)c1N	.	.	.	.	.	22%
CCN1CCCC1CNC(=O)c1cc(OC)c(OC)c(OC)c1 (centres undefined)	-5%[59 µM]	13%	29%	5%	11%	-13%
COc1ccc(C(=O)C2CCN(CCS(=O)c3ccccc3)CC2)cc1 (centres undefined)	.	.	.	.	.	-29%
Cc1cccc(Cn2c(NC3CCCCC3)nc3c2c(=O)[nH]c(=O)n3C)c1	.	.	.	.	.	-25%
Cc1cc(C)c(S(=O)(=O)N2CCOC23CCN(C(=O)c2ccc(F)c(F)c2)CC3)c(C)c1	.	.	.	.	.	10%
COc1ccccc1/C=C1\Oc2cc(OC(=O)C(C)(C)C)ccc2C1=O	.	.	.	.	.	-29%
O=[N+]([O-])c1ccc(Nc2ccc(N3CCOCC3)cc2)c([N+](=O)[O-])c1	22µM*	-16%	32µM*	?	11µM*	-3%
O=C(CSc1nc2ccccc2s1)NC1CCCC1	22µM*	-7%	5%	-10%	-23%	157%
Cc1nc2ccccc2c(C)c1CC(=O)NCc1ccc(OCC(F)(F)F)cc1	.	.	.	.	.	-3%
Cc1nc(-c2ccccc2)n(Cc2ccc(F)cc2Cl)c(=O)c1CCO	.	.	.	.	.	5%
